Active and inactive are the calls of the source.
Columns and labels:
[1] = E. coli DRC41 culture turbidity changes, primary screen, E. coli filamentation inducer project, strain DRC41, OD650, 48 h (AID 1152);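 further: E. coli MC1000 strain DRC41 lacking acrAB efflux pump and sulA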; details: E. coli DRC41 (acrAB sulA), higher = more signal, called active from +8 up or from −8 down
[2] = small-molecule binders of probe aLefty1, primary screen, biochemical, small-molecule microarray, 635/667 nm fluorescence (AID 1153); details: higher = more signal;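 further: score merges spot fluorescence with signal-to-noise ratio from the scanned slide images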
[3] = PSAC antagonists in infected red cells, primary screen, cell-based, P. falciparum Indochina, OD700, 1 h (AID 1154); details: P. falciparum Indochina infected RBC osmotic lysis, higher = more signal, called active from +8 up or from −8 down
[4] = PSAC antagonists in infected red cells, primary screen, cell-based, P. falciparum Indochina, OD700, 2 h (AID 1155);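 further: lysis reports solute entry through the parasite surface anion channel PSAC; channel blockers reduce lysis of infected cells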; details: P. falciparum Indochina infected erythrocytes, osmotic lysis OD700; higher = more signal, called active from +8 up or from −8 down
[5] = osmotic lysis modulators in infected erythrocytes, primary screen, PSAC antagonist project, cell-based, P. falciparum Indochina, OD700, 3 h (AID 1156); details: higher = more signal, called active from +8 up or from −8 down
[6] = PSAC antagonists in infected red cells, primary screen, cell-based, P. falciparum Indochina, OD700, 18 h (AID 1157); details: P. falciparum Indochina infected erythrocytes, osmotic lysis OD700, 18 h; higher = more signal, called active from +8 up or from −8 down
[7] = modulators of S6 phosphorylation in cells, primary screen, cell-based, A549, cytoblot, luminescence, serum-stimulated (AID 1158); details: A549 phospho-S6 cytoblot, 5 h, higher = more signal;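 further: serum-stimulated A549 lung adenocarcinoma cells; signal is phosphorylated S6 detected by cytoblot immunostaining with HRP secondary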
[8] = target: NADPH oxidase 2 (Homo sapiens) (UniProt P04839); assay: NOX2-dependent H2O2 signal modulators, primary screen, NOX inhibitor project, cell-based, HEK293-NOX2, PMA-stimulated, Amplex Red fluorescence (AID 1159); details: 45 min, higher = more signal, called active from +8 up or from −8 down; further: test concentration not given here
Chain of NADPH oxidase 2 (Homo sapiens) (P04839 whole entry, looked up): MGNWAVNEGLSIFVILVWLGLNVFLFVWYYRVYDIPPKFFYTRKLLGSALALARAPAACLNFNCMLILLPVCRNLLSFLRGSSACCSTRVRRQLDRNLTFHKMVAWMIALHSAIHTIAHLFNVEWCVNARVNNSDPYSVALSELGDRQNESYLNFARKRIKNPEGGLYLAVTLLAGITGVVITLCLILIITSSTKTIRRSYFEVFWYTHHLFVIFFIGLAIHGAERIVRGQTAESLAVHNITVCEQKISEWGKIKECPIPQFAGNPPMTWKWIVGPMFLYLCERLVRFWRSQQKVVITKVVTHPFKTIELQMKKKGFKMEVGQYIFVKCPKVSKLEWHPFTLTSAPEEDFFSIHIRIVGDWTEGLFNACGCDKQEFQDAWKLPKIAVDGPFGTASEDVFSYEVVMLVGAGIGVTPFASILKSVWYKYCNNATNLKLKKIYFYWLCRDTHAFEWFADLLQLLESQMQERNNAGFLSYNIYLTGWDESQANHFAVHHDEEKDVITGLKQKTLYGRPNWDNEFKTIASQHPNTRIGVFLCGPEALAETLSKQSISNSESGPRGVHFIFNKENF

[9] = target: NADPH oxidase 4 (Homo sapiens) (UniProt Q9NPH5); assay: NOX4-dependent H2O2 signal modulators, primary screen, NOX inhibitor project, cell-based, HEK293-NOX4, tetracycline-induced, Amplex Red fluorescence (AID 1160); details: 45 min, higher = more signal, called active from +8 up or from −8 down
Chain of NADPH oxidase 4 (Homo sapiens) (Q9NPH5 whole entry, looked up): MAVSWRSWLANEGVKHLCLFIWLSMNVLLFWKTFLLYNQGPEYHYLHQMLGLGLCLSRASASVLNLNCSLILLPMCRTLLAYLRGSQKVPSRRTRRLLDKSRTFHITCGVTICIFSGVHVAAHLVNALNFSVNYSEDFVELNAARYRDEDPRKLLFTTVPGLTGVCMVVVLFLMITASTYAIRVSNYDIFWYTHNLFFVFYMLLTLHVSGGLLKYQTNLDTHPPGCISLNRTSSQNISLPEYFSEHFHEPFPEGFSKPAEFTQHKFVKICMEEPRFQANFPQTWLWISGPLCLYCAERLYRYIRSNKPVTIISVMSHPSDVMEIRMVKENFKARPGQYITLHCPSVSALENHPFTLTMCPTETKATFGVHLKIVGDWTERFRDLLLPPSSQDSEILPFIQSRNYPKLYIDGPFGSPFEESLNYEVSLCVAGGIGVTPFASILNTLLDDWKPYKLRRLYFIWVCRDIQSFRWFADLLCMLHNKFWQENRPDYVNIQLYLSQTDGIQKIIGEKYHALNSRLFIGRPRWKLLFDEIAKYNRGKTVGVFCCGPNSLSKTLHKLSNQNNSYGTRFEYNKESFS

[10] = target: NADPH oxidase 5 (Homo sapiens) (UniProt Q96PH1); assay: NOX5-dependent H2O2 signal modulators, primary screen, NOX inhibitor project, cell-based, HEK293-NOX5, Amplex Red fluorescence (AID 1161); details: HEK293-NOX5, ionomycin, 45 min, higher = more signal
Chain of NADPH oxidase 5 (Homo sapiens) (Q96PH1 whole entry, looked up): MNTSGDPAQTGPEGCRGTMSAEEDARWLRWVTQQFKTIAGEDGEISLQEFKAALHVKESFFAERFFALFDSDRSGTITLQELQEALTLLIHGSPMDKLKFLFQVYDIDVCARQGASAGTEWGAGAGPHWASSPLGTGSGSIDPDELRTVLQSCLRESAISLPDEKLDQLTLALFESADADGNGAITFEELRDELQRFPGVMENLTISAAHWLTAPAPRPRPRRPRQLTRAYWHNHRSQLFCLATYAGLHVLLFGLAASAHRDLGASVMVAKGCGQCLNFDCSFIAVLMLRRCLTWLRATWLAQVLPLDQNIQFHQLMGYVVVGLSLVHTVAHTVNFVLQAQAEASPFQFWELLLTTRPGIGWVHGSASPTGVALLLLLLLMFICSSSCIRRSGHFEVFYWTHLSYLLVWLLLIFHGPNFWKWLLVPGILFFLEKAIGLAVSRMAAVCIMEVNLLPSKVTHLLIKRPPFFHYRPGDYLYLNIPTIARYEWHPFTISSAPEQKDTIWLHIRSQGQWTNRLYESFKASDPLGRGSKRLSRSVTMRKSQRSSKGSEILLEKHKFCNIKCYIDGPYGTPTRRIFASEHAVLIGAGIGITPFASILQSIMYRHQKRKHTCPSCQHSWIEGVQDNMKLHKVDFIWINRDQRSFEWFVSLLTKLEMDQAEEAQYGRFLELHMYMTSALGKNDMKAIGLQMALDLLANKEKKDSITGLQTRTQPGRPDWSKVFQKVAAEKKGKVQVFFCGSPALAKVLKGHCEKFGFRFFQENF

[11] = A549 cell viability effects, profiling panel, calcein-AM fluorescence, 48 h, basal (AID 1162); details: higher = more signal; further: test concentration not given here
[12] = adipocyte viability effects, profiling panel, cell-based, 3T3-L1 adipocytes, calcein-AM fluorescence, 48 h, basal (AID 1163); details: 3T3-L1 adipocytes viability, higher = more signal; further: test concentration not given here
[13] = HepG2 cell viability effects, profiling panel, calcein-AM fluorescence, 48 h, basal (AID 1164); details: higher = more signal; further: test concentration not given here
[14] = MM1S cell viability effects, profiling panel, calcein-AM fluorescence, 48 h, basal (AID 1165); details: higher = more signal;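 further: viability of MM1S multiple myeloma cells under basal unstimulated conditions; test concentration not given here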
[15] = basal RPMI8226 viability, no added stimulus, profiling panel, cell-based, calcein-AM fluorescence, 48 h, PK04 Diversity Set (AID 1166); details: RPMI8226 myeloma viability, higher = more signal;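 further: cells grown under basal conditions without added stimulus; test concentration not given here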
[16] = basal HepG2 mitochondrial membrane potential changes, profiling panel, cell-based, JC-1 fluorescence, 24 h, 100 nL compound (AID 1167); details: higher = more signal; further: test concentration not given here
[17] = basal 3T3-L1 adipocyte mitochondrial potential changes, profiling panel, cell-based, JC-1 fluorescence, 3T3-L1 adipocytes, 24 h, 100 nL compound (AID 1168); details: JC-1 mitochondrial fluorescence, higher = more signal, called active from +8 up or from −8 down; further: test concentration not given here
[18] = basal RPMI8226 mitochondrial membrane potential changes, profiling panel, cell-based, JC-1 fluorescence, 24 h, 100 nL compound (AID 1169); details: RPMI8226 myeloma, JC-1 mitochondrial potential fluorescence, higher = more signal; further: test concentration not given here
[19] = basal MM1S mitochondrial membrane potential changes, profiling panel, cell-based, JC-1 fluorescence, 24 h, 100 nL compound (AID 1170); details: higher = more signal; further: test concentration not given here
[20] = A549 lung cancer cell viability effects, profiling panel, resazurin fluorescence, 24 h, PK04 Diversity Set (AID 1171); details: higher = more signal, called active from +8 up or from −8 down; further: test concentration not given here

SMILES	z-score [1]	composite z-score [2]	z-score [3]	z-score [4]	z-score [5]	z-score [6]	z-score [7]	z-score [8]	z-score [9]	z-score [10]	z-score [11]	z-score [12]	z-score [13]	z-score [14]	z-score [15]	z-score [16]	z-score [17]	z-score [18]	z-score [19]	z-score [20]
COC(=O)[C@@]1(Cc2ccc(F)cc2)[C@H]2c3cc(C(=O)N4CCCC4)n(CCc4c[nH]c5cc(F)ccc45)c3C[C@H]2CN1C(=O)c1ccccc1	-1.22 (inactive)	0.429	1.76 (inactive)	0.456 (inactive)	1.86 (inactive)	0.984 (inactive)	0.593	0.361 (inactive)	1.9 (inactive)	2.01	-0.767	-0.0351	0.194	-0.234	-1.37	2.18	-1.2 (inactive)	-0.449	-1.21	0.339 (inactive)
O=C(N1CCOCC1)[C@]1(CCS(=O)(=O)c2ccccc2)N=C(c2ccc(OCCCO)cc2)O[C@@H]1c1ccccc1	0.427 (inactive)	0.441	27.2 (active)	20 (active)	3.43 (inactive)	2.61 (inactive)	0.0315	0.348 (inactive)	1.72 (inactive)	1.16	0.569	1.29	0.176	-0.345	-0.0091	1.43	1.14 (inactive)	-0.176	-0.424	0.54 (inactive)
COc1ccc([Si](C)(C)[C@H]2[C@H](CC(=O)N(CCO)Cc3ccccc3)O[C@@]3(C(=O)N(Cc4cccc(N5CCCCC5=O)c4)c4ccccc43)[C@@H]2C)cc1	1.52 (inactive)	0.109	11.3 (active)	1.31 (inactive)	0.4 (inactive)	-0.553 (inactive)	2.6	0.0671 (inactive)	0.591 (inactive)	2.24	-0.166	1.19	-1.16	-0.391	-4.18	0.553	1.65 (inactive)	-0.981	-1.61	-1.91 (inactive)
COC(=O)[C@]1(Cc2ccccc2CN=[N+]=[N-])N=C(c2ccc(OCCCO)cc2)O[C@@H]1c1ccccc1N=[N+]=[N-]	0.204 (inactive)	0.167	31.1 (active)	28.4 (active)	0.444 (inactive)	7.23 (inactive)	-0.424	-0.938 (inactive)	0.298 (inactive)	1.44	-3.25	-0.028	-5.51	-3.55	-4	1.52	-0.387 (inactive)	-1.06	-2.47	-2.73 (inactive)
COC(=O)[C@H]1N=C(c2ccc(OCCCO)cc2)O[C@H]1c1ccccc1N=[N+]=[N-]	-0.33 (inactive)	0.527	29.3 (active)	24.7 (active)	2.2 (inactive)	4.48 (inactive)	0.352	-1.69 (inactive)	-0.0764 (inactive)	-2.1	-0.206	0.323	-0.151	-0.862	-1.44	-0.434	-0.419 (inactive)	-0.739	0.567	-0.15 (inactive)
CCCCN1CC=CC23O[C@@H]4C=CCCOC(=O)C4[C@H]2C(=O)N(CCO)[C@@H]3C1=O (stereo not given in full)	0.634 (inactive)	-0.239	0.506 (inactive)	0.303 (inactive)	1.21 (inactive)	0.211 (inactive)	-0.357	1.09 (inactive)	0.519 (inactive)	0.432	-0.725	0.0904	-2.09	0.303	-0.105	-0.508	0.0409 (inactive)	0.0612	0.37	-0.288 (inactive)
COc1ccc(CCNC(=O)[C@@]2(c3ccc([N+](=O)[O-])cc3)CC(=O)N(C3CCCCC3)[C@@H]2c2ccc(CO)cc2I)cc1	0.423 (inactive)	0.0341	11.9 (active)	1.78 (inactive)	3.17 (inactive)	1.04 (inactive)	-0.189	1.3 (inactive)	-1.04 (inactive)	2.21	0.507	0.969	-0.348	-2.41	-2.58	1.31	0.72 (inactive)	-0.293	0.379	-1.11 (inactive)
COC(=O)C1=CC(c2ccc(CO)cc2)=CC(C2CC2)N(Cc2cc3c(cc2Br)OCO3)C=C1C(=O)OC (stereo not given)	-0.938 (inactive)	0.3	10.6 (active)	0.856 (inactive)	0.954 (inactive)	0.572 (inactive)	-0.625	-0.853 (inactive)	-0.385 (inactive)	0.857	-0.0232	0.679	0.522	-0.785	-2.39	0.733	0.278 (inactive)	-0.563	-1.34	-1.15 (inactive)
CCc1cccc(NC(=O)O[C@H]2[C@H](OC(=O)Nc3ccccc3-c3ccccc3)[C@H](OC(=O)Nc3ccccc3-c3ccccc3)[C@@H](OC)O[C@@H]2CO)c1	-1.98 (inactive)	0.0442	3.88 (inactive)	1.84 (inactive)	0.17 (inactive)	1.77 (inactive)	0.371	-3.06 (inactive)	-0.477 (inactive)	-1.01	-2.01	-0.228	-1.7	-1.62	-0.201	-0.812	-0.398 (inactive)	-0.841	-1	-0.684 (inactive)
C=C(COC)C(=O)CC[C@H](OC(C)=O)c1ccc(CO)o1	0.82 (inactive)	-0.0061	0.421 (inactive)	0.112 (inactive)	-0.0728 (inactive)	-1.12 (inactive)	0.555	-1.04 (inactive)	-0.207 (inactive)	-1.31	0.0053	0.972	-0.582	0.657	1.76	0.378	-0.587 (inactive)	-0.563	-0.434	0.642 (inactive)
COC(=O)Cn1c(C(=O)N(C)C)cc2c1C[C@H]1CN(C(=O)c3ccccc3)[C@@](Cc3ccccc3)(C(=O)OC)[C@@H]21	-2.08 (inactive)	0.155	-0.424 (inactive)	-0.734 (inactive)	-0.486 (inactive)	-1.31 (inactive)	0.17	0.363 (inactive)	1.59 (inactive)	-0.11	-0.314	0.275	-0.479	0.0914	-0.512	-1.11	-0.327 (inactive)	-0.146	-1.11	0.374 (inactive)
[N-]=[N+]=NCc1ccccc1[C@H]1OC(c2ccc(OCCCO)cc2)=N[C@@]1(Cc1ccccc1N=[N+]=[N-])C(N)=O	-0.0584 (inactive)	0.439	22.9 (active)	3.47 (inactive)	1.46 (inactive)	0.79 (inactive)	0.362	-4.46 (inactive)	-0.74 (inactive)	-2.11	-0.0372	-0.117	-0.18	-1.84	-1.76	-0.255	0.199 (inactive)	-1.06	-0.928	0.85 (inactive)
C=C(CCCC)/C(=C/C[C@@H](OC(C)=O)c1cccc(OCCO)c1)c1cc(C(=O)OC)ccc1OC	0.198 (inactive)	-0.0969	17.4 (active)	3.45 (inactive)	1.42 (inactive)	1.02 (inactive)	0.0322	-2.13 (inactive)	-1.16 (inactive)	-1.88	0.771	0.204	0.622	-2.41	-1.98	1.44	-0.288 (inactive)	0.186	-0.679	1.25 (inactive)
COc1cccc(C)c1NC(=O)O[C@H]1[C@H](OC(=O)Nc2ccccc2)[C@@H](OC(=O)Nc2ccccc2)[C@@H](OC)O[C@@H]1CO	-0.818 (inactive)	0.26	3.02 (inactive)	0.121 (inactive)	0.376 (inactive)	0.421 (inactive)	0.249	-7.01 (inactive)	-1.26 (inactive)	-2.29	-1.86	0.861	-1.9	-2.59	-3.26	-0.702	1.17 (inactive)	-1.05	0.0418	-3.49 (inactive)
O=C1O[C@@H](c2ccccc2)[C@@H](c2ccccc2)N2[C@@H](c3ccc(OCCO)cc3)[C@]3(C(=O)Nc4ccc(C#CC5=CCCCC5)cc43)[C@@H](C(=O)Nc3nc4ccccc4s3)[C@H]12	-0.558 (inactive)	-0.0857	1.88 (inactive)	2.03 (inactive)	1.92 (inactive)	2.11 (inactive)	-0.579	1.01 (inactive)	-0.188 (inactive)	0.0226	0.583	0.0884	0.803	-1.69	-2.18	-3.08	-0.395 (inactive)	-1.12	-1.92	-1.27 (inactive)
O=C1C2C=CC(C(O)C3CC=CCC3)N(Nc3ccc([N+](=O)[O-])cc3)C2C(=O)N1c1ccccc1 (stereo not given)	-0.852 (inactive)	0.908	24.8 (active)	5.02 (inactive)	4 (inactive)	1.2 (inactive)	-0.837	-1.03 (inactive)	-3.02 (inactive)	-3.26	-0.562	0.243	-1.55	0.25	-0.738	-1.02	-1.43 (inactive)	-0.374	0.000383	-0.383 (inactive)
C[N+](C)(C)CCCC[C@@H]1NC(=O)[C@H]2C[C@@H](C(=O)O)[C@@H](c3ccc(O)cc3)N2C1=O	1.03 (inactive)	0.0437	3.34 (inactive)	1.17 (inactive)	-2.47 (inactive)	0.302 (inactive)	1.2	-1.77 (inactive)	-1.23 (inactive)	-0.411	0.434	0.291	0.0336	-3.12	0.442	1.93	-0.301 (inactive)	-0.2	-1.26	0.554 (inactive)
OCCCc1cc[n+](Cc2cc3c(cc2Br)OCO3)cc1	0.855 (inactive)	0.0191	-0.103 (inactive)	0.0608 (inactive)	-0.895 (inactive)	-0.237 (inactive)	-0.132	-0.0452 (inactive)	0.27 (inactive)	-0.112	-0.322	0.504	-0.325	0.4	-0.419	0.138	0.506 (inactive)	-0.437	1.39	-0.298 (inactive)

Reference: PubChem BioAssay
